# Laboratory results published in PubChem BioAssay.
# Activity calls are given as the source filed them.
# What was measured:
# [1] = system: Plasmodium falciparum Sir2 (PF13_0152, Sir2A); assay: pfSir2 binders on small-molecule microarrays, primary screen, biochemical, small-molecule microarray, 635 nm fluorescence (AID 1098); settings: small-molecule microarray binding, fluorescence 635 nm; higher = more signal;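 note: score merges spot fluorescence intensity with its signal-to-noise ratio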
# [2] = small-molecule microarray binders of probe aDKK1, primary screen, biochemical, biotinylated probe, 635/667 nm fluorescence (AID 1099); settings: higher = more signal;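 note: score merges 667nm spot fluorescence with signal to noise across triplicate slides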
# [3] = small-molecule microarray binders of probe aCHRDL2, primary screen, biochemical, biotinylated probe, 635/667 nm fluorescence (AID 1100); settings: higher = more signal
# [4] = splicing luciferase reporter signal modulators, primary screen, spliceosome inhibition project, cell-based, HEK293, splice +/- reporter (AID 1101); settings: luminescence, 24 h, higher = more signal, called active from +8 up or from −8 down;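 note: HEK293 cells carrying a splicing-competent luciferase reporter gene; test concentration not given here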
# [5] = target: Fibroblast growth factor 10 (Homo sapiens) (UniProt O15520); assay: FGF10 binders on small-molecule microarrays, primary screen, biochemical, small-molecule microarray, 635 nm fluorescence (AID 1102); settings: FGF10 binding, fluorescence 635 nm, higher = more signal
# Fibroblast growth factor 10 (Homo sapiens), sequence (O15520 whole entry, looked up): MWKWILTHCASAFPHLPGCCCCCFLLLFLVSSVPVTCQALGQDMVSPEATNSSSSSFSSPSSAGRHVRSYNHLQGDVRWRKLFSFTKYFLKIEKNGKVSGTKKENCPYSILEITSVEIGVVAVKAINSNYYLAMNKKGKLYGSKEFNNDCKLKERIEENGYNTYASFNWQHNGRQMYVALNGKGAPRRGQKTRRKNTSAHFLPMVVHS
# [6] = system: glycogen synthase kinase-3 (GSK3A per assay name; protocol says GSK3B); assay: GSK3 binders on small-molecule microarrays, primary screen, biochemical, small-molecule microarray, 635 nm fluorescence, GSK3A (AID 1103); settings: small-molecule microarray binding, fluorescence 635 nm; higher = more signal; note: the record names both GSK3A and GSK3B
# [7] = target: Epidermal growth factor receptor (Homo sapiens) (UniProt P00533); assay: EGFR binders on small-molecule microarrays, primary screen, biochemical, small-molecule microarray, 635 nm fluorescence (AID 1104); settings: EGFR binding, higher = more signal;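 note: score merges 667 nm emission intensity with spot signal to noise over triplicate slides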
# Epidermal growth factor receptor (Homo sapiens), sequence (P00533 whole entry, looked up): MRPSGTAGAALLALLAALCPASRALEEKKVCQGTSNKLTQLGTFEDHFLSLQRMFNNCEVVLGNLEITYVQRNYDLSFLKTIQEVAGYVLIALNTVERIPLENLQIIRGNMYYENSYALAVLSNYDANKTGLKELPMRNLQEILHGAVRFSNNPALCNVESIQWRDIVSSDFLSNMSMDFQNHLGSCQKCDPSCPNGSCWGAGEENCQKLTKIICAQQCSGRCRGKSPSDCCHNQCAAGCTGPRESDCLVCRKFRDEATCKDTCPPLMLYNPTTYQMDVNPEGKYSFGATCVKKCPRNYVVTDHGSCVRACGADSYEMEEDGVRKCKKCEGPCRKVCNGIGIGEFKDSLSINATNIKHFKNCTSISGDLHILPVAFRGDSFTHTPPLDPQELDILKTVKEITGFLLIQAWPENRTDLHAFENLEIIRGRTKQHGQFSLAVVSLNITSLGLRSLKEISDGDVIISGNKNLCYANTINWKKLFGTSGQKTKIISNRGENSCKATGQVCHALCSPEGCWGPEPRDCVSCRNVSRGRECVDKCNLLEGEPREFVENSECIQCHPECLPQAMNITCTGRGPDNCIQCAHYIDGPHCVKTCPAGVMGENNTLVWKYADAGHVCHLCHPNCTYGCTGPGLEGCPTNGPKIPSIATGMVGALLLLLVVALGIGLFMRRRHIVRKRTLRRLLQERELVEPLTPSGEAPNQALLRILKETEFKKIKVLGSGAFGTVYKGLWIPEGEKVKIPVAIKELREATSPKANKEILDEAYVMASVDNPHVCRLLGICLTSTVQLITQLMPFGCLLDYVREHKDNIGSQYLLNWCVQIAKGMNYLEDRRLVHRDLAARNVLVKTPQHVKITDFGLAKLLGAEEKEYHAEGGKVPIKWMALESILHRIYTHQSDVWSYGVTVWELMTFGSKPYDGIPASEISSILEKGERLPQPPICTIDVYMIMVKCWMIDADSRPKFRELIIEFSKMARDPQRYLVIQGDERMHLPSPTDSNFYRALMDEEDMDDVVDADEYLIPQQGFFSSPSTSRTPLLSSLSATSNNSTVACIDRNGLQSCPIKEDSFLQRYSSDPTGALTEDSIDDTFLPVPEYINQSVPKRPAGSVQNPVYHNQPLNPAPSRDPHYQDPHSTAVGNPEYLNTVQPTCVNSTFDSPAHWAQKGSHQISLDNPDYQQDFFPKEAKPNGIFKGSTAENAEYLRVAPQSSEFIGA
# [8] = target: Follistatin-related protein 3 (Homo sapiens) (UniProt O95633); assay: FSTL3 binders on small-molecule microarrays, primary screen, biochemical, small-molecule microarray, 635 nm fluorescence (AID 1105); settings: FSTL3 binding, higher = more signal;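 note: score merges emission near 667 nm and signal to noise per printed spot across three slides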
# Follistatin-related protein 3 (Homo sapiens), sequence (O95633 whole entry, looked up): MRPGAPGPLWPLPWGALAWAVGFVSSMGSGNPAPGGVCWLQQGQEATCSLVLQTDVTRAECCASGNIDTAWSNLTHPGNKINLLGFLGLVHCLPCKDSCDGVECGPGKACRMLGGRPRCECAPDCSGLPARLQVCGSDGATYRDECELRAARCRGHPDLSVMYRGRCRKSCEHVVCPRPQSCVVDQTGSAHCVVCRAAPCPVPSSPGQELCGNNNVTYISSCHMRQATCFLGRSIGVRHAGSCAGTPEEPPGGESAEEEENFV
# [9] = target: Dickkopf-related protein 1 (Homo sapiens) (UniProt O94907); assay: DKK1 binders on small-molecule microarrays, primary screen, biochemical, small-molecule microarray, 635 nm fluorescence scan (AID 1106); settings: DKK1 binding, higher = more signal;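 note: score merges emission near 667 nm with signal to noise over three replicate slides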
# Dickkopf-related protein 1 (Homo sapiens), sequence (O94907 whole entry, looked up): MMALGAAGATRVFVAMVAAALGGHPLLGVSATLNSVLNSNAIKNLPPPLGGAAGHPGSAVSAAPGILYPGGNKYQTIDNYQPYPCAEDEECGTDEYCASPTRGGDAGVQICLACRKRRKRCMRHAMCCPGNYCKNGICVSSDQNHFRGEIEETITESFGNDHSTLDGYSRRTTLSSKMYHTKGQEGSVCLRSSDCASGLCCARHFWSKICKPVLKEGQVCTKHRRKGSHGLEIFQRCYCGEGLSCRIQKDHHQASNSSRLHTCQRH
# [10] = system: Inhibin beta A chain (activin A); assay: INHBA (activin A) binders on microarrays, primary screen, biochemical, small-molecule microarray, 635 nm fluorescence scan (AID 1107); settings: small-molecule microarray binding, higher = more signal;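 note: mouse activin A protein probed at 4.33 µg/mL on printed slides; score merges bound-protein fluorescence near 667 nm with spot signal-to-noise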
# [11] = system: Human papillomavirus type 1a protein E7 (residues 44-93); assay: HPV1a E7 fragment binders on microarrays, primary screen, biochemical, small-molecule microarray, residues 44-93, 635 nm fluorescence (AID 1108); settings: small-molecule microarray binding, fluorescence 635 nm; higher = more signal;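 note: E7 fragment applied at 1 µg/mL in TBST for 1 h at 4 C; score combines spot fluorescence with its signal to noise ratio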
# [12] = modulators of HCV replicon luciferase signal, primary screen, HCV replication inhibitor project, Huh7 cells, luciferase reporter (AID 1109); settings: 48 h, higher = more signal;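 note: huh7 hepatoma cells harbouring a luciferase neomycin HCV replicon reporter; luciferase luminescence as measure of HCV replicon replication; test concentration not given here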
# [13] = target: Left-right determination factor 2 (Homo sapiens) (UniProt O00292); assay: LEFTY2 binders on small-molecule microarrays, primary screen, biochemical, small-molecule microarray, 635 nm fluorescence scan (AID 1110); settings: LEFTY2 binding, higher = more signal
# Left-right determination factor 2 (Homo sapiens), sequence (O00292 whole entry, looked up): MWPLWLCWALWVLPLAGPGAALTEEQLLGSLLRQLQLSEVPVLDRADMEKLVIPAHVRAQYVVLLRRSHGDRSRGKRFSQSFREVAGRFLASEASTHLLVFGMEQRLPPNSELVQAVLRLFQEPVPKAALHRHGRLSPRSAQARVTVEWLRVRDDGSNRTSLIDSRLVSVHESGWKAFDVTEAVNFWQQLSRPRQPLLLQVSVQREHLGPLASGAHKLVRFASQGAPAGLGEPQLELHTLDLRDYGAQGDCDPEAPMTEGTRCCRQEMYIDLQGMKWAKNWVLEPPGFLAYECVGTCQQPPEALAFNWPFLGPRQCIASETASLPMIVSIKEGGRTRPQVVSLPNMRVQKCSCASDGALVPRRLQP
# [14] = target: Calmodulin-1 (Homo sapiens) (UniProt P0DP23); assay: CALM1 binders on microarrays, EGTA buffer, profiling panel, biochemical, small-molecule microarray, Cy5-labelled CALM1 (AID 1111); settings: Cy5-CALM1 binding fluorescence, higher = more signal;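 note: labelled calmodulin applied in Tris saline Tween buffer holding calcium plus EGTA and DTT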
# [15] = target: Calmodulin-1 (Homo sapiens) (UniProt P0DP23); assay: calcium-bound CALM1 binders on microarrays, profiling panel, artefact control for SMM control-protein annotation, biochemical, small-molecule microarray, Cy5-labelled CALM1, plus calcium (AID 1112); settings: Cy5-CALM1 binding fluorescence, higher = more signal;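 note: score merges spot fluorescence with signal to noise from triplicate slides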
# [16] = small-molecule microarray binders of probe aWnt5a, primary screen, biochemical, biotinylated probe, 635/667 nm fluorescence (AID 1113); settings: higher = more signal;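 note: score merges 667 nm fluorescence intensity with signal-to-noise per printed feature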
# [17] = small-molecule microarray binders of probe aShh, primary screen, biochemical, biotinylated probe, 635/667 nm fluorescence (AID 1114); settings: higher = more signal;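 note: probe is biotin-labelled aShh protein from a stem cell growth factor screen; measures binding of labelled protein to compounds printed on the slide; score merges feature fluorescence at 667 nm with signal-to-noise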
# [18] = small-molecule microarray binders of probe aNog, primary screen, biochemical, biotinylated probe, 635/667 nm fluorescence (AID 1115); settings: higher = more signal;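 note: probe is biotinylated aNog protein used at 0.15 µg/mL for 1 h at 4 C; z-score combines 667 nm fluorescence of each spot with its signal to noise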
# [19] = target: Torsin-1A-interacting protein 1 (Homo sapiens) (UniProt Q5JTV8); assay: LAP1 binders from COS7 cell lysate, primary screen, small-molecule microarray, 635/667 nm fluorescence (AID 1116); settings: COS7-hLAP1 lysate binding, 635 nm fluorescence, higher = more signal
# Torsin-1A-interacting protein 1 (Homo sapiens), sequence (Q5JTV8 whole entry, looked up): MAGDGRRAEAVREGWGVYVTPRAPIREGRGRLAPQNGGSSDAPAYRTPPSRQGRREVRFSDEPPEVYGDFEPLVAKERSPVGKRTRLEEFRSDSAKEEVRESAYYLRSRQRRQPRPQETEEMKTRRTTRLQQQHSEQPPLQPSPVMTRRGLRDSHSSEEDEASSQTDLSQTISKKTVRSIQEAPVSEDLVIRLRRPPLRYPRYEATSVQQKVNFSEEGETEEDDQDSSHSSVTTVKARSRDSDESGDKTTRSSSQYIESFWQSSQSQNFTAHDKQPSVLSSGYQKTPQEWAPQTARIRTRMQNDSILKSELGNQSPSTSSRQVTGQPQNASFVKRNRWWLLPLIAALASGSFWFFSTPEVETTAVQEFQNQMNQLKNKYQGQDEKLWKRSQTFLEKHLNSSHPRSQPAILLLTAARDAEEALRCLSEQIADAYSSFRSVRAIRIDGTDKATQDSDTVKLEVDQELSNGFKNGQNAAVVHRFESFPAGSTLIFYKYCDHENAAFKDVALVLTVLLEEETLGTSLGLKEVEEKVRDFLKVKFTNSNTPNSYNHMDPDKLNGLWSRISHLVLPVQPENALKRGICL
# [20] = target: Alpha-bungarotoxin (Bungarus multicinctus) (UniProt P60615); assay: alpha-bungarotoxin binders on microarray, profiling panel, artefact control for SMM control protein annotation, biochemical, small-molecule microarray, Alexa647 label, 635/667 nm fluorescence (AID 1117); settings: alpha-BTX-A647 binding fluorescence, higher = more signal
# Alpha-bungarotoxin (Bungarus multicinctus), sequence (P60615 whole entry, looked up): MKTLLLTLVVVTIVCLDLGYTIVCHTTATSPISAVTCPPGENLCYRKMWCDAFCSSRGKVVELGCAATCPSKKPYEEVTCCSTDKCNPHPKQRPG
SMILES,composite z-score [1],composite z-score [2],composite z-score [3],z-score [4],composite z-score [5],composite z-score [6],composite z-score [7],composite z-score [8],composite z-score [9],composite z-score [10],composite z-score [11],z-score [12],composite z-score [13],composite z-score [14],composite z-score [15],composite z-score [16],composite z-score [17],composite z-score [18],composite z-score [19],composite z-score [20]
[N-]=[N+]=Nc1ccccc1[C@H]1OC(c2ccc(OCCCO)cc2)=N[C@@]1(Cc1ccccc1)C(N)=O,0.929,1.46,1.23,-1.86 (inactive),1.09,1.28,0.13,1.09,0.0868,1.43,1.33,-0.742,0.172,2.26,1.12,0.0998,1.03,0.489,1.12,3.09
COC(=O)C1=CC(c2ccc(CO)cc2)=CC(c2cccs2)N(C)C=C1C(=O)OC (stereo not given),1.52,0.772,1.13,-1.77 (inactive),-0.0489,-0.57,-0.407,0.409,-0.813,1.46,-0.526,-0.176,-0.76,1.36,0.774,-0.096,0.138,0.603,0.107,0.765
C[N+](C)(C)CCCCNC(=O)[C@@H]1C[C@@H]2C(=O)NCC(=O)N2[C@@H]1c1cccc(OCCO)c1,0.594,-0.365,-0.211,-1.49 (inactive),1.16,0.68,0.627,1.39,1.72,-0.0907,0.299,0.703,1.08,-0.189,-0.131,0.0519,0.0756,0.145,1.66,1.89
CCCC[C@@H](O)C1=C(C)C[C@H]2C(=O)N(C)C(=O)[C@H]2[C@H]1CO,1.42,-0.372,-0.493,-0.72 (inactive),0.755,0.349,0.269,0.229,0.3,-0.301,0.276,0.739,0.322,-0.409,-0.471,-0.0944,0.0141,0.185,0.0605,0.548
COC(=O)[C@@]1(CCC(=O)OC(C)(C)C)COC(c2ccc(OCCCO)cc2)=N1,-1.07,0.623,1.18,-0.493 (inactive),-1.2,-1.19,-1.82,-2.47,-2.17,-0.0726,-1.42,0.136,-1.57,-0.683,0.674,-0.197,-0.0626,0.424,-0.123,-0.741
C[N+](C)(C)CCCC[C@@H]1NC(=O)[C@H]2C[C@@H](C(=O)NCCCCCN)[C@@H](c3cccc(OCCO)c3)N2C1=O,1.19,1.23,1.02,-1.82 (inactive),0.837,0.985,-0.0784,0.564,0.044,1.63,1.2,-0.295,-1.17,1.3,0.767,0.133,0.302,0.708,1.91,2.15
O=C(NC1CC1)[C@@H]1c2ccccc2C(=O)N(Cc2ccccc2C(F)(F)F)[C@H]1c1ccc(CO)cc1,0.271,0.561,0.341,-0.0246 (inactive),0.554,1.27,0.388,0.471,0.113,0.708,1.06,-0.639,0.319,0.64,0.585,-0.0977,0.172,0.0272,0.714,0.353
C=CCNC(=O)[C@H]1[C@@H]2C(=O)O[C@@H](c3ccccc3)[C@@H](c3ccccc3)N2[C@@H](c2ccc(OCCO)cc2)[C@]12C(=O)Nc1ccc(C#CCCO)cc12,1.36,0.299,0.797,-1.26 (inactive),0.241,-0.145,-0.105,0.359,-0.059,0.629,0.699,-0.735,-0.0631,0.0076,0.295,-0.175,-0.0769,0.332,1.42,1.9
CC1CC/C=C\[C@H]2OC34C=CCN(C(C)C)C(=O)[C@H]3N(C(CO)C(C)C)C(=O)[C@@H]4C2C(=O)O1 (stereo not given in full),-0.144,0.0383,0.228,-0.0607 (inactive),-0.505,-0.95,-0.818,-0.253,-0.429,0.64,-1.48,-0.403,-0.944,-1,-0.339,-0.202,-0.0626,-0.178,0.193,-2.8
CN1C=C(C(=O)OCCS(C)(=O)=O)C(C(=O)OCCS(C)(=O)=O)=CC(CCCO)=CC1c1cccs1 (stereo not given),-0.122,-0.18,-0.707,-0.601 (inactive),0.395,0.891,0.56,0.663,0.537,-0.558,0.358,-0.911,0.716,-0.524,-0.676,-0.0161,-0.0011,-0.036,0.151,-0.515
C[N+](C)(C)CCCC[C@@H]1NC(=O)[C@@H]2C[C@H](C(=O)NCCCCCNC(=O)CS)[C@H](c3ccc(O)cc3)N2C1=O,1.3,-0.0611,0.346,4.12 (inactive),0.0481,-0.638,-0.849,0.0788,0.171,0.57,-0.643,-0.0298,-0.739,0.21,0.669,-0.191,0.138,0.208,2.19,1.12
